Results reported in PubChem BioAssay (Tox21).
Results filed as inconclusive are left out. Calls of active or inactive are those of the source. Unless noted, calls follow the shape of the dose curve; as a rule, active = well fitted curve in the direction sought with a large enough effect in the repeat runs; inconclusive = weak or mixed curves; inactive = no such curve, though single readings can be large; an effect the other way counts as inactive or inconclusive.

Tests used:
[1] = qHTS assay to identify small molecule agonists of the vitamin D receptor (VDR) signaling pathway - cell viability counter screen (AID 743224); also: nearly all actives have a fitted effect of over 50% in size
Outline: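 VDR-bla cells, 4 h after plating, exposed to compounds for 16 h at 37C; viability then read in the same wells as CellTiter-Glo luminescence after 30 min at room temperature, following the bla FRET read.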

[2] = qHTS assay to identify small molecule antagonists of the vitamin D receptor (VDR) signaling pathway - cell viability counter screen (AID 743225); also: nearly all actives have a fitted effect of over 50% in size
Outline: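 HEK293T VDR-bla; cpd + 1a,25-(OH)2D3 3 nM final, 16 h 37C/5% CO2; B/G FRET substrate 2 h RT; then CellTiter-Glo 30 min RT, luminescence.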

[3] = qHTS assay to identify small molecule agonists of the NFkB signaling pathway (AID 1159509; active = well fitted curve in the direction sought with a large enough effect in the signal ratio in the repeat runs, not every such curve was filed as active; the % refers to the signal ratio)
Outline: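 ME-180 NFkB-bla, 2,000 cells/well, overnight plating; cpd pinned in DMSO, 5 h 37 C; B/G FRET substrate 1.5 h RT; ex 405, em 460/530 nm.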

[4] = qHTS assay to identify small molecule agonists of the NFkB signaling pathway - cell viability counter screen (AID 1159515; calls by dose curve; also: nearly all actives have a fitted effect of over 55% in size)
Outline: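 NFkB-bla ME-180 cells, 2,000/well, plated overnight at 37 C; compound added for 5 hr at 37 C. Viability read in the same wells as the bla reporter, by CellTiter-Glo luminescence after 30 min at room temperature.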

[5] = qHTS assay to identify small molecule agonists of the endoplasmic reticulum stress response signaling pathway (AID 1159516; active = well fitted activation curve with a large enough effect in the signal ratio in the repeat runs, not every such curve was filed as active; the % refers to the signal ratio)
Outline: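 CellSensor ESRE-bla HeLa cells, 1,500 per well, plated overnight, then exposed to compounds for 5 hr at 37 C. Beta-lactamase reporter read with LiveBLAzer B/G FRET substrate after 2 hr at room temperature, 405 nm excitation, 460 and 530 nm emission.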

[6] = qHTS assay to identify small molecule agonists of the endoplasmic reticulum stress response signaling pathway - cell viability counter screen (AID 1159517; calls by dose curve;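 also: HeLa cells carrying an ER stress response element beta-lactamase reporter; nearly all actives have a fitted effect of over 50% in size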)
Outline: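 HeLa cells carrying an ESRE-driven beta-lactamase reporter receive compound for 5 hr at 37 C. Cell viability is then gauged with CellTiter-Glo by luminescence, 30 min at room temperature.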

[7] = qHTS assay to identify small molecule antagonists of the retinoid-related orphan receptor gamma (ROR-gamma) signaling pathway - cell viability counter screen (AID 1159520); also: nearly all actives have a fitted effect of over 50% in size
Outline: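 Cytotoxicity was read from cellular ATP (CellTiter-Glo luminescence) after 16 hr at 37 C with 1 uM doxycycline induction. The inducer was added 2 hr after compound transfer to Tet-on ROR gamma CHO cells.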

[8] = molecular target: Nuclear receptor ROR-gamma (Homo sapiens) (UniProt P51449); test: qHTS assay to identify small molecule antagonists of the retinoid-related orphan receptor gamma (ROR-gamma) signaling pathway (AID 1159521)
Outline: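 Cells were plated, rested 4 h at 37 C, exposed to compounds for 2 h, then given 1 uM final doxycycline hyclate to induce RORγ expression. After 16 h, ONE-Glo luminescence from the ROR response element reporter was measured.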

[9] = qHTS assay to identify small molecule agonists of the AP-1 signaling pathway - cell viability counter screen (AID 1159525; calls by dose curve; also: nearly all actives have a fitted effect of over 55% in size)
Outline: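 Luminescent ATP readout (Cell Titer Glo, 30 min RT), normalised to DMSO and tetra n-octyl ammonium bromide controls. Cells were ME-180 AP-1-bla in 0.5% dialyzed FBS Opti-MEM, with a 5 h, 37 °C compound exposure.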

[10] = qHTS assay to identify small molecule agonists of the AP-1 signaling pathway (AID 1159526; calls by dose curve)
[11] = molecular target: Retinoic acid receptor RXR-alpha (Homo sapiens) (UniProt P19793); test: qHTS assay to identify small molecule agonists of the RXR signaling pathway (AID 1159527; calls by dose curve; also: nearly all actives have a fitted effect of over 35% in size)
Chain of Retinoic acid receptor RXR-alpha (Homo sapiens) (P19793 whole entry, looked up): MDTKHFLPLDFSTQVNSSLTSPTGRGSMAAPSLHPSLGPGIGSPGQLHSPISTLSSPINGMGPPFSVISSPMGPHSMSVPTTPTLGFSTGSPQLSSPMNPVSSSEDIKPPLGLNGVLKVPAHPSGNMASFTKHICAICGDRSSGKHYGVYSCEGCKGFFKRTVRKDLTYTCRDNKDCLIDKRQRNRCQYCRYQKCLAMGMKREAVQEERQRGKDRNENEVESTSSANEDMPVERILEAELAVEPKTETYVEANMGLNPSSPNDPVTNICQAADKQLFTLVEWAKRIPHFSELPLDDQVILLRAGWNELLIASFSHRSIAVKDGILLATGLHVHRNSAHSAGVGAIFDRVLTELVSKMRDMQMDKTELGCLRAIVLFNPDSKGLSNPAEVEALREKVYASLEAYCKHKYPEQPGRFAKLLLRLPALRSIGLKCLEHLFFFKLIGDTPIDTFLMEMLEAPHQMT
Outline: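 Cells plated at 2,000/well, rested 5 hr at 37 C, pin-dosed with DMSO compound solutions, incubated 16 hr, then loaded with B/G FRET substrate for 2 hr at RT before dual-emission fluorescence reading.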

[12] = qHTS assay to identify small molecule agonists of the RXR signaling pathway - cell viability counter screen (AID 1159529)
Outline: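 Steps: seed RXR-alpha-UAS-bla HEK 293T cells in assay medium containing 2% charcoal-stripped FBS; incubate 5 hr; add compounds in DMSO; incubate 16 hr at 37 C; after the bla read, add CellTiter-Glo and read luminescence at 30 min.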

[13] = qHTS assay to identify small molecule antagonists of the retinoid acid receptor (RAR) signaling pathway - cell viability counter screen (AID 1159551); also: nearly all actives have a fitted effect of over 35% in size
Outline: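 C3RL4 RARE-luciferase cells, 1,000/well, incubated overnight, then dosed with compound plus 1 uM retinol (final). After 6 hr at 37 C, viability read by CellTiter-Glo ATP luminescence following 30 min at room temperature.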

[14] = qHTS assay to identify small molecule antagonists of the retinoic acid receptor (RAR) signaling pathway (AID 1159552; also: nearly all actives have a fitted effect of over 50% in size)
Outline: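 Retinol at 1 uM final stimulated RARE-luciferase expression in C3RL4 cells exposed to test compounds for 6 hr at 37 C. Reduced luminescence, read 30 min after detection reagent, indicated pathway antagonism.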

[15] = qHTS assay to identify small molecule agonists of the retinoic acid receptor (RAR) signaling pathway (AID 1159553); settings: C3RL4 RARE luciferase reporter, agonist, 6 h; activation: at 73.3 µM (top of the series)
Outline: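 C3RL4 RARE-luciferase cells were seeded at 1,000/well and grown overnight at 37 C, then exposed to compounds for 6 hr at 37 C, 5% CO2. Luciferase reagent was added and luminescence was read after 30 min at room temperature.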

[16] = molecular target: Luciferin 4-monooxygenase (Photinus pyralis) (UniProt P08659); test: qHTS assay to identify small molecule inhibitors of firefly luciferase (AID 1224835); also: nearly all actives have a fitted effect of over 25% in size
Chain of Luciferin 4-monooxygenase (Photinus pyralis) (P08659 whole entry, looked up): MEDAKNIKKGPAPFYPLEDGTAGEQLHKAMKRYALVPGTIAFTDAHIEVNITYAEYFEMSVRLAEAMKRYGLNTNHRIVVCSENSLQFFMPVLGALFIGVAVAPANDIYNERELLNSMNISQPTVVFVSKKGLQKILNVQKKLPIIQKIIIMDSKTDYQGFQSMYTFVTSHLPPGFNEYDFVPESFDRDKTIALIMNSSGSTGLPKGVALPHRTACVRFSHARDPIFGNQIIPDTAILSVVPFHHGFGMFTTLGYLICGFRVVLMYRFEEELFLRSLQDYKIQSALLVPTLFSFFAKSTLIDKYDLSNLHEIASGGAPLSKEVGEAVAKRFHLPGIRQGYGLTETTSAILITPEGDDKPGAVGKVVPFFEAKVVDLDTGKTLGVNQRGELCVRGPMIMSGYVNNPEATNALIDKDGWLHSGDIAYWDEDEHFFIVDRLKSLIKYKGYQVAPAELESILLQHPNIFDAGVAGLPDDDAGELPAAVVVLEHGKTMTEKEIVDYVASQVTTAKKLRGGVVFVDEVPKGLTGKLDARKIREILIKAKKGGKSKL
Outline: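 Inhibition of purified Photinus luciferase is measured by luminescence. Substrate levels (D-luciferin, ATP) sit at their KM values. Each compound is tested in a concentration series.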

[17] = qHTS assay to identify small molecule agonists of the constitutive androstane receptor (CAR) signaling pathway - cell viability counter screen (AID 1224836); also: nearly all actives have a fitted effect of over 45% in size
Outline: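 Cells were seeded and incubated 4 hrs. Compounds were added across 15 concentrations together with PK11195 at 0.75 uM final. Plates were incubated 23 hrs at 37 C. CellTiter-Fluor was added and fluorescence measured.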

[18] = qHTS assay to identify small molecule antagonists of the constitutive androstane receptor (CAR) signaling pathway - cell viability counter screen (AID 1224837); also: nearly all actives have a fitted effect of over 45% in size
Outline: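 HepG2 cells stably carrying hCAR and CYP2B6-2.2kb reporter, stimulated with 50 nM CITCO and compounds at 15 concentrations for 23 h at 37 C. Viability measured by CellTiter-Fluor fluorescence.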

[19] = molecular target: Nuclear receptor subfamily 1 group I member 3 (Homo sapiens) (UniProt Q14994); test: qHTS assay to identify small molecule antagonists of the constitutive androstane receptor (CAR) signaling pathway (AID 1224838); also: nearly all actives have a fitted effect of over 40% in size
Chain of Nuclear receptor subfamily 1 group I member 3 (Homo sapiens) (Q14994 whole entry, looked up): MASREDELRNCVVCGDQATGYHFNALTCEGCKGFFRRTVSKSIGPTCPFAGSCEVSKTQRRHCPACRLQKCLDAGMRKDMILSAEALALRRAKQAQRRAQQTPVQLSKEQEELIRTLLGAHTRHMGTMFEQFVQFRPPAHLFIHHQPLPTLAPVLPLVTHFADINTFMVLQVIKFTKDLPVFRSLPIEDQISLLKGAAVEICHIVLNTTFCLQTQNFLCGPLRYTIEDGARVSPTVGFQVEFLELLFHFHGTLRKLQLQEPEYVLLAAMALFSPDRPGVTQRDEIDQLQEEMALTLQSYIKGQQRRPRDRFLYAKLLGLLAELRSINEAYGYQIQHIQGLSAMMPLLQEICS
Outline: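 HepG2 cells stably carrying hCAR and a CYP2B6-2.2kb luciferase reporter, seeded 4 hrs before compound (15 concentrations). Stimulated with 50 nM CITCO for 24 hr at 37 C. ONE-Glo luminescence read after 30 min at room temperature.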

[20] = qHTS assay to identify small molecule antagonists of the estrogen related receptor (ERR) signaling pathway from Tox21 library - cell viability counter screen (AID 1224834); also: nearly all actives have a fitted effect of over 30% in size
Outline: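 ERR reporter cells, 2,000 per well, rested 6 h, then exposed to compound in DMSO for 17.5 hours at 37 C. Viability read as fluorescence after 30 min with CellTiter-Fluor.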

Measured: Potency

Cc1ccc(C(=O)C(=O)O)cc1C
not listed: [19] | [20]
inactive: all other assays above

O=C(O)c1ccc(OCCN2CCCCC2)cc1
not listed: [17] | [19] | [20]
inactive: all other assays above

CCN(CCO)c1cccc(C)c1
not listed: [16] | [17] | [20]
inactive: all other assays above

CCOC(=O)CC#N
not listed: [16] | [19]
inactive: all other assays above

COc1cc2c3cc1Oc1cc(ccc1O)C[C@@H]1c4c(cc(OC)c(O)c4Oc4ccc(cc4)C[C@@H]3N(C)CC2)CC[N+]1(C)C
not listed: [18] | [19]
inactive: all other assays above

Cc1ccccc1C
not listed: [18] | [19]
inactive: all other assays above

Cn1c(=O)c2c(ncn2CC2OCCO2)n(C)c1=O
not listed: [17]
inactive: all other assays above
